In PubChem BioAssay (NCATS):
Where “and” joins values, the source holds several entries; their conditions need not be identical. Identical values can stand only once. Results filed as inconclusive are left out. Calls of active or inactive are those of the source. Unless noted, calls follow the shape of the dose curve; as a rule, active = well fitted curve in the direction sought with a large enough effect; inconclusive = small, poorly fitted or top-dose-only effect, or another doubt; inactive = no such curve, though single readings can be large; an effect the other way counts as inactive or inconclusive.

Experiments:
[1] = qHTS Assay for Identification of Small Molecule Agonists for Hypoxia Response Element Signaling Pathway (AID 914; active = well fitted activation curve with a large enough effect in the signal ratio, with a control signal flat, not every such curve was filed as active; the % refers to the signal ratio; also: % of control where 0% means no effect); conditions: ME-180 (cervical carcinoma) HRE-bla reporter, beta-lactamase ratio, CoCl2, 17 h; activation: active compounds read high
How it was run: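 Positive modulation of EC50 CoCl2-induced hypoxia response element signaling is measured in ME-180 cells with a beta-lactamase reporter. Compounds are titrated, incubation runs 17 hours, and %Activity derives from the blue/green ratio.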

[2] = biological target: Muscarinic acetylcholine receptor M1 (Rattus norvegicus) (UniProt P08482); assay: qHTS Assay for Antagonists of Acetylcholine Muscarinic M1 Receptor: Kinetic Measurement of Intracellular Calcium Response (AID 943); also: nearly all actives have a fitted effect of over 75% in size; also: potency is read from the fitted curve at half-maximal effect
How it was run: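 CHO cells stably expressing rat M1 were loaded with no-wash Fluo-4 dye for 1 h at 37C, pre-incubated 10 min with compound, then challenged with EC80 carbachol (100 nM final); kinetic calcium read 4 min, peak/basal ratio.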

[3] = biological target: Muscarinic acetylcholine receptor M1 (Rattus norvegicus) (UniProt P08482); assay: qHTS Assay for Antagonists of Acetylcholine Muscarinic M1 Receptor: Measurement of IP-One Response (AID 944); also: nearly all actives have a fitted effect of over 75% in size; also: potency is read from the fitted curve at half-maximal effect
How it was run: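 CHO cells expressing rat M1 receptor, recovered overnight, were pre-incubated 10 min with compound, then stimulated 30 min with carbachol at EC80 (200 nM) in LiCl-containing buffer, pH 7.4. IP1 accumulation was read by HTRF (620/665 nm).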

[4] = biological target: Pyruvate kinase (Leishmania mexicana) (UniProt Q27686); assay: qHTS Validation Assay for Inhibitors of Leishmania Mexicana Pyruvate Kinase (AID 945);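 also: 0% = DMSO only neutral control wells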
How it was run: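 qHTS eight-point titrations against 0.2 nM LmPYK (E451W) in imidazole buffer pH 7.2 with 0.5 mM PEP, 0.1 mM ADP; 1 h, room temperature. Readout: PKLight luminescence, normalized to neutral DMSO wells.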

[5] = biological target: Pyruvate kinase PKM (Homo sapiens) (UniProt P14618); assay: qHTS Assay for Activators of Human Muscle Pyruvate Kinase (AID 954; active = well fitted curve in the direction sought with a large enough effect, not every such curve was filed as active;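 also: 0% = uninhibited enzyme and -100% = no enzyme or full thiadiazolimine inhibition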)
How it was run: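 Purified human PKM2 (0.1 nM) with 0.5 mM PEP (Km) and 0.1 mM ADP in 50 mM imidazole pH 7.2, KCl, MgCl2, 1 h at room temperature; ATP formed read by coupled luciferase luminescence. Normalized to no-enzyme/110 uM thiadiazolimine inhibition; 0.3 nM enzyme column for activation.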

[6] = biological target: Alpha-galactosidase A (Homo sapiens) (UniProt P06280); assay: Counterscreen for Glucocerebrosidase Inhibitors: qHTS Assay for Human alpha-Galactosidase at pH 4.5 (AID 992); also: 0% is about no effect
How it was run: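 Human enzyme (2 nM) with 80 uM 4-methylumbelliferyl alpha-D-galactopyranoside in 50 mM citric acid, 0.005% Tween-20, pH 4.5, 20 min at room temperature. Compounds 0.7 nM–77 uM; fluorescence Ex 365/Em 440 after pH 10 stop; AC50 from Hill fits.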

[7] = biological target: alpha-glucosidase (Oryza sativa, rice) (UniProt Q653V4); assay: Counterscreen for Glucocerebrosidase Inhibitors: qHTS Assay for Rice alpha-Glucosidase at pH 5.0 (AID 997);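 also: 0% = full activity with enzyme and -100% = basal without enzyme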
How it was run: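 Rice alpha-glucosidase (4 nM final) with 400 uM 4-methylumbelliferyl-alpha-D-glucopyranoside in citrate buffer pH 5.0, 20 min at room temperature, stopped at pH 10; fluorescence 365/440 nm, compounds 0.7 nM–77 uM, AC50 from Hill fits.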

[8] = qHTS Assay for Identification of Small Molecule Agonists for Thrombopoietin (TPO) Signaling Pathway (AID 917); also: % is scaled to controls: 0 for no effect and ±100 for the full control effect
How it was run: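 Murine Ba/F3 cells stably expressing human TPO receptor and a Glycoprotein IIb promoter–luciferase reporter were IL-3-starved overnight, then treated with compounds plus TPO (26 pM final, its EC50) for 24 hrs at 37 C; luminescence was read.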

[9] = biological target: Cytochrome P450 2C9 (Homo sapiens) (UniProt P11712); assay: qHTS Assay for Inhibitors and Substrates of Cytochrome P450 2C9 (AID 883); also: % is scaled to controls: 0 for no effect and ±100 for the full control effect; nearly all actives have a fitted effect of over 60% in size
How it was run: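 A luminogenic readout tracked human CYP2C9 (10nM) converting deoxyluciferin (100uM, at KM) in 25mM KPO4 during 60 min at 37C with regenerated NADPH. Values normalized to 57uM sulphaphenazole as complete inhibition.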

[10] = biological target: Cytochrome P450 2D6 (Homo sapiens) (UniProt P10635); assay: qHTS Assay for Inhibitors and Substrates of Cytochrome P450 2D6 (AID 891); also: nearly all actives have a fitted effect of over 60% in size; also: potency is read from the fitted curve at half-maximal effect
How it was run: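 Human CYP2D6 (5 nM) with 30 uM Luciferin-ME EGE (at Km) in 100 mM KPO4, compound preincubated 10 min, then NADPH regeneration system for 60 min at room temperature. Luciferin read by luminescence; normalized to 1.43 uM quinidine.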

[11] = biological target: Cytochrome P450 2C19 (Homo sapiens) (UniProt P33261); assay: qHTS Assay for Inhibitors and Substrates of Cytochrome P450 2C19 (AID 899); also: % is scaled to controls: 0 for no effect and ±100 for the full control effect; nearly all actives have a fitted effect of over 60% in size
How it was run: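 NADPH-dependent conversion of Luciferin-H EGE (10uM, at KM) by 5nM enzyme in 50mM KPO4, 60 min at 37C following 10 min compound preincubation. Stopped with luciferin detection buffer; luminescence read after 20 min.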

[12] = qHTS Assay for Identification of Small Molecule Antagonists for NFkB Signaling Pathway (AID 895; active = well fitted inhibition curve with a large enough effect in the signal ratio, with a control signal flat, not every such curve was filed as active; the % refers to the signal ratio; also: % is scaled to controls: 0 for no effect and ±100 for the full control effect)
How it was run: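 NFkB-bla ME-180 cervical carcinoma cells with beta-lactamase reporter under NFkB response element; compounds added, then TNF alpha at 10 pM final (EC50), 5 h at 37 C. LiveBLAzer substrate 2 h, room temperature; emission 460/530 nm at 405 nm excitation.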

Sequence of Cytochrome P450 2C9 (Homo sapiens) (P11712 whole entry, looked up): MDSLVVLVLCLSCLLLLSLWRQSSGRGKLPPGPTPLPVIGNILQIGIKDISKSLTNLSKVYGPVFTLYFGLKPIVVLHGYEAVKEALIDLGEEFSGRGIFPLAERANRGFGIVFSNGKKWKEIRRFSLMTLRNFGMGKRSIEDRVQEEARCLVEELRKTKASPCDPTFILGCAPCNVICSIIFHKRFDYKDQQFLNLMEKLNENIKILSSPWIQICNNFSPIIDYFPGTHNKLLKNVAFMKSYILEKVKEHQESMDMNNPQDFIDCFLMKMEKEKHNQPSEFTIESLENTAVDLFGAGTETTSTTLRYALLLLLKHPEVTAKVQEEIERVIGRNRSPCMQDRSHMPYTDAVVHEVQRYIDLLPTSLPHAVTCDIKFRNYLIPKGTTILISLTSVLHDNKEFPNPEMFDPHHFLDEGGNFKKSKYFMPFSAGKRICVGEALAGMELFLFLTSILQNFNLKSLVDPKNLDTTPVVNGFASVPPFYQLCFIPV
Sequence of Cytochrome P450 2D6 (Homo sapiens) (P10635 whole entry, looked up): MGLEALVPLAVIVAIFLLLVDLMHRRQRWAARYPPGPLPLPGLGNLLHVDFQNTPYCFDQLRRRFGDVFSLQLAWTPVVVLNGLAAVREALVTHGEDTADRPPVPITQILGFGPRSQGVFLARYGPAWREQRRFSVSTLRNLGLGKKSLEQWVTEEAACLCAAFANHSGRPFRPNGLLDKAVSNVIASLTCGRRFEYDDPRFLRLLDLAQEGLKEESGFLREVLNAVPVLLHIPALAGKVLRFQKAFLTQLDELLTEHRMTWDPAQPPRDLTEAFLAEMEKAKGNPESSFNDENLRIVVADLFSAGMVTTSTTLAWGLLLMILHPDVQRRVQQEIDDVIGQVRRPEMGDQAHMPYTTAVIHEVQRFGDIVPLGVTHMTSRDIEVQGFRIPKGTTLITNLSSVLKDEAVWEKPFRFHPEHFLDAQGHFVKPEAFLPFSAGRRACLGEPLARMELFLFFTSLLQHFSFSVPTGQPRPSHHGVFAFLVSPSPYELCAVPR
Sequence of Cytochrome P450 2C19 (Homo sapiens) (P33261 whole entry, looked up): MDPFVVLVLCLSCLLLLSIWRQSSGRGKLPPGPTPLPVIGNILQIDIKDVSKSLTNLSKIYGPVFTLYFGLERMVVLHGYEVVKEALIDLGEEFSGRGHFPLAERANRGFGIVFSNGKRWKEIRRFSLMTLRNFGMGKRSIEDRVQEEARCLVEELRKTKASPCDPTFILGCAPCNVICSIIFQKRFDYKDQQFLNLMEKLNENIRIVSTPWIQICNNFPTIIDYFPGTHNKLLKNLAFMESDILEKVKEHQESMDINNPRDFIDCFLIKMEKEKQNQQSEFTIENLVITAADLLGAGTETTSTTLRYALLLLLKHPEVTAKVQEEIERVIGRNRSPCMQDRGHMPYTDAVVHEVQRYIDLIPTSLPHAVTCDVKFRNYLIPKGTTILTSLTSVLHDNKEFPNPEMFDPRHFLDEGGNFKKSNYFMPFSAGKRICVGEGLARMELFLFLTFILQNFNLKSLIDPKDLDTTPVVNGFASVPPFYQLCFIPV
Sequence of Alpha-galactosidase A (Homo sapiens) (P06280 whole entry, looked up): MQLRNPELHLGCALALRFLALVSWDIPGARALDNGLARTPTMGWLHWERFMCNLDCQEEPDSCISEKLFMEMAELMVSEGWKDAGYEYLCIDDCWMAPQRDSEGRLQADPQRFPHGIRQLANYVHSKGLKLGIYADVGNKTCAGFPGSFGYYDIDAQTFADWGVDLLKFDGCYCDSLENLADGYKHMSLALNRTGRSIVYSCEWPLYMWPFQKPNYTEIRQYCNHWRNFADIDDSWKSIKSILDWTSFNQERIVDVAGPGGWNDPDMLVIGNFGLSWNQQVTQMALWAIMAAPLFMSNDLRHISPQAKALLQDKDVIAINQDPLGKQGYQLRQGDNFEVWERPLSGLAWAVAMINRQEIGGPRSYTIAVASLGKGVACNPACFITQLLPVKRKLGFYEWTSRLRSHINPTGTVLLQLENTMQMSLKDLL
Sequence of Muscarinic acetylcholine receptor M1 (Rattus norvegicus) (P08482 whole entry, looked up): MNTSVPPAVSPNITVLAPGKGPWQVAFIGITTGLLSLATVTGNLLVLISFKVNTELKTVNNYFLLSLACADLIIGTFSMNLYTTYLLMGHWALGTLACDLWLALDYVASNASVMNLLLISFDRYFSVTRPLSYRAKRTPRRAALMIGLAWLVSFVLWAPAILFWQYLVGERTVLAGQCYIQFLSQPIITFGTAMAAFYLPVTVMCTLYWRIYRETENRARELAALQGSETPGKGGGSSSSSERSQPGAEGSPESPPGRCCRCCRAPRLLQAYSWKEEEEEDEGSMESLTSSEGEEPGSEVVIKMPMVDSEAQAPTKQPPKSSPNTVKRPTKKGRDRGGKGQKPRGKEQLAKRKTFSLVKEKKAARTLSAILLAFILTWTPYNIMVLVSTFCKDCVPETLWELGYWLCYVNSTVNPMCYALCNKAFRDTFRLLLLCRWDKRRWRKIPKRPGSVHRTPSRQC
Sequence of Pyruvate kinase PKM (Homo sapiens) (P14618 whole entry, looked up): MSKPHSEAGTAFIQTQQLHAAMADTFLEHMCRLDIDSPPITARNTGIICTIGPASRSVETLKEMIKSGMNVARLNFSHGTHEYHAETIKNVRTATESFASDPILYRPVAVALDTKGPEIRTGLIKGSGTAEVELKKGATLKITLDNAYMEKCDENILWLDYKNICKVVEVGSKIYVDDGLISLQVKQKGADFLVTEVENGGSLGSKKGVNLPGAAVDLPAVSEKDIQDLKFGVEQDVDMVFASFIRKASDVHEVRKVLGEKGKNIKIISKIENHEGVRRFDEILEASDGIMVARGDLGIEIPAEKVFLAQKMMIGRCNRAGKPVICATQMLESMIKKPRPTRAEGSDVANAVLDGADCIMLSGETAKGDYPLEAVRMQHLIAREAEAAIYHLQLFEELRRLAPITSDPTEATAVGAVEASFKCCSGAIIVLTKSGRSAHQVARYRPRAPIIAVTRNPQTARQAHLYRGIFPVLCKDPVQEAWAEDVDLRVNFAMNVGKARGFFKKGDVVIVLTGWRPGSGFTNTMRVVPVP
Sequence of Pyruvate kinase (Leishmania mexicana) (Q27686 2-499 E452W): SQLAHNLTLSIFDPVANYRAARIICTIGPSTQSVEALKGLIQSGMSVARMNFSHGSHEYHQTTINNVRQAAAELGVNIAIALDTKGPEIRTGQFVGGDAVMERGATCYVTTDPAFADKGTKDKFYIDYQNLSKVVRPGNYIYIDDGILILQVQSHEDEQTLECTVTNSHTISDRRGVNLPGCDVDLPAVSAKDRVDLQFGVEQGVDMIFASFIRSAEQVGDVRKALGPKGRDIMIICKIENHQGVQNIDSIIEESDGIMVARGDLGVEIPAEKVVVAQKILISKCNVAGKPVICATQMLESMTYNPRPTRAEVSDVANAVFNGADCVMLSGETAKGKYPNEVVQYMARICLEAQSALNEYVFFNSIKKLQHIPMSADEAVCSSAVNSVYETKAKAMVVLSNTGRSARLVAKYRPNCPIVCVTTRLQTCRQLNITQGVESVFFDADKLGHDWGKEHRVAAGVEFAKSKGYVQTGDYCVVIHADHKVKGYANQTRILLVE

COc1c(O)cc2c(c1O)[C@@H]1O[C@@H](CO)[C@@H](O)[C@@H](O)[C@@H]1OC2=O
inactive: activation [1] 14.6%

CC[C@H](NC(C)C)[C@H](O)c1ccc(O)c(O)c1
inactive: Potency [2] | Potency [3] | outcome [4] | outcome [5] | outcome [6] | outcome [7]

CC(=O)O[C@@H](C)C[N+](C)(C)C
inactive: outcome [8] | Potency [2] | Potency [3] | outcome [4] | outcome [5] | outcome [6] | outcome [7]

CN1[C@@H](CC(=O)c2ccccc2)CCC[C@@H]1C[C@@H](O)c1ccccc1
inactive: Potency [9] | Potency [11] | outcome [8] | outcome [4] | outcome [5] | outcome [6] | outcome [7]
active: Potency [10] 251 nM and 79.4 nM and 10 nM

C[C@H](NCCc1ccc(O)cc1)[C@@H](O)c1ccc(O)cc1
active: Potency [2] 12600 nM
inactive: Potency [12] | outcome [8] | outcome [4] | outcome [5] | outcome [6] | outcome [7]

CC(=O)O[C@]1(C(C)=O)CC[C@@H]2[C@@H]3C=C(Cl)C4=CC(=O)[C@H]5C[C@@H]5[C@]4(C)[C@H]3CC[C@]21C
inactive: outcome [8] | outcome [4] | outcome [5] | outcome [6] | outcome [7]

CC1=C(C(=O)O)N2C(=O)[C@@H](NC(=O)[C@@H](N)c3ccccc3)[C@@H]2SC1
inactive: Potency [12] | outcome [8] | outcome [4] | outcome [5] | outcome [6] | outcome [7]

C[C@@H](CN(C)C)CN1c2ccccc2CCc2ccccc21
active: Potency [10] 5010 nM | Potency [2] 141 nM | Potency [3] 126 nM
inactive: outcome [4] | outcome [5] | outcome [6] | outcome [7]

CC1(C)O[C@@H]2C[C@H]3[C@H]4C[C@H](F)C5=CC(=O)C=C[C@@]5(C)[C@@H]4[C@H](O)C[C@]3(C)[C@]2(C(=O)CO)O1
inactive: Potency [11]

COc1c2ccoc2nc2c(OC)c(OC[C@H](O)C(C)(C)O)ccc12
inactive: Potency [9] | Potency [10] | Potency [11]

O[C@@](CCN1CCCCC1)(c1ccccc1)C1CCCCC1
active: Potency [10] 5.01 µM and 1.26 µM
inactive: outcome [8] | outcome [4] | outcome [5] | outcome [6] | outcome [7]

CC(C)COC[C@H](CN(Cc1ccccc1)c1ccccc1)N1CCCC1
active: Potency [10] 15.8 nM
inactive: outcome [8] | Potency [2] | Potency [3] | outcome [4] | outcome [5] | outcome [6] | outcome [7]

CCN1CCC[C@@H]1CNC(=O)c1cc(S(N)(=O)=O)ccc1OC
inactive: Potency [9] | Potency [10] | Potency [12] | Potency [11] | outcome [8] | outcome [4] | outcome [5] | outcome [6] | outcome [7]

C[C@@](N)(Cc1ccc(O)cc1)C(=O)O
inactive: outcome [8] | outcome [4] | outcome [5] | outcome [6] | outcome [7]

CCCN1C[C@H](CSC)C[C@H]2c3cccc4[nH]cc(c34)C[C@@H]21
active: Potency [10] 31.6 nM
inactive: Potency [9] | Potency [11]

C[C@@H](C(=O)O)c1cccc(C(=O)c2ccccc2)c1
inactive: Potency [12] | outcome [4] | outcome [5] | outcome [6] | outcome [7]

OCCN1CCN(CC/C=C2\c3ccccc3Sc3ccc(C(F)(F)F)cc32)CC1
inactive: outcome [4] | outcome [5] | outcome [6] | outcome [7]
active: Potency [2] 891 nM | Potency [3] 5010 nM
